A selection: hits, their analogues and other compounds. The true share with any hit is near 19%.
HT1080NT lethal: kills 2HG-producing HT-1080-NT fibrosarcoma cells | HT-1080-NT fibrosarcoma viability, CellTiter-Glo ATP luminescence, 48 h | Potency, µM (series often up to 46.1 µM), inactives show at the top dose activity, negative = less viability, usual class: cytotoxic | 360,000 tested, 1.6% active | AID 686970;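 also: NT is the 2HG producing partner of a matched IDH1 knockdown line; potency is read from the fitted curve at half-maximal effect; 0% = DMSO-treated cells and -100% = media-only wells without cells; nearly all actives have a fitted effect of over 55% in size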
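Viability by CellTiter-Glo luminescence after 48 h compound exposure at 37C of HT-1080-NT cells (750/well, RPMI, 5% FBS). % activity scaled between DMSO wells and medium-only wells, then curve-fitted and categorized by curve class.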
IL1B secr inh: inflammasome signaling inhibition, IL-1 beta readout; AID 743279; activity change, % at 57.5 µM; THP-1 LPS/ATP IL-1B secretion, AlphaLISA, 16 h; stronger effect = lower value; 360,000 tested, 4.7% active; in the data active = activity change below about -50%; inconclusive = mostly about -30% to -49%
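Secreted IL-1B measured by AlphaLISA bead assay after 16 h compound exposure of THP-1 cells; compounds (final up to 57.5 uM) added 1 h before LPS (250 ng/mL) and ATP (1.25 mM) stimulation; lower signal means less secretion.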
ELG1 DNA repair: inhibitors of ELG1-dependent DNA repair in HEK293T cells. HEK293T ELG1-luciferase reporter, luminescence, 16 h; DNA damage induced by 5-fluorouridine. Potency, µM (top dose mostly 46.1 µM), for the others: top-dose activity change, negative = inhibition, most hits filed as inhibitors. 330,000 tested, 2.3% active. AID 504467; also: potency is read from the fitted curve at half-maximal effect; nearly all actives have a fitted effect of over 55% in size
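DMSO vehicle served as the neutral condition. Each well held 2,000 cells given 5-fluorouridine plus compound; after 16 hr at 37 °C/5% CO2, ONE-Glo was added and luciferase measured 30 min later.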
TDP1 cell noCPT: qHTS for Inhibitors of human tyrosyl-DNA phosphodiesterase 1 (TDP1): qHTS in cells in absence of CPT; 420,000 tested, 15% active; Potency, µM (top dose mostly 46.2 µM), for the others: at the highest dose activity change, negative = growth inhibition, actives largely listed as inhibitors; DT40 Tdp1-/- hTDP1 cells, no CPT, ATP luminescence, 48 h; AID 686978, 2013; also: potency is read from the fitted curve at half-maximal effect; nearly all actives have a fitted effect of over 55% in size
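Readout: luminescence from CellTiter-Glo after 30 min in the dark at RT. Cells: DT40 Tdp1-/- with stable hTDP1, 400/well. Exposure: compounds alone, ≥48 hr, 37 °C.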
HT1080 IDH1KD tx: HT-1080 IDH1 knockdown cell toxicity (counter line) | Potency, µM (top dose mostly 46.1 µM), without a hit: at the top dose activity, negative = toxicity, actives largely listed as cytotoxic | AID 686971 | 360,000 tested, 2% active | HT-1080 IDH1 knockdown viability, ATP luminescence, 48 h;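 also: potency is read from the fitted curve at half-maximal effect; 0% = DMSO wells and -100% = cell-free medium wells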
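Using the IDH1-knockdown HT-1080 line run in the same batch and compound series as the NT line, viability after 48 h at 37 °C was determined by CellTiter-Glo luminescence and expressed as % activity.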
TDP1 cell CPT: growth inhibition of DT40 Tdp1-/-;hTDP1 cells with camptothecin (screen for TDP1 inhibitors); chicken DT40 Tdp1-/-;hTDP1 cells + 20 nM CPT, ATP luminescence, 48 h; Potency, µM (series often up to 46.2 µM), for inactives: top-dose activity change, negative = growth inhibition, hits mostly inhibitors; 420,000 tested, 12% active; AID 686979; also: potency is read from the fitted curve at half-maximal effect; nearly all actives have a fitted effect of over 55% in size
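Chicken DT40 Tdp1-/- cells complemented with human TDP1, 400 cells/well, exposed to compounds plus 20 nM camptothecin for at least 48 h at 37 C; viability read as ATP content by CellTiter-Glo luminescence.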
* hit, by the source's call; ? = inconclusive; / = not tested or not shown; ! = not active in a repeat; [ ] = dose if it differs, or a comment. Unless noted, calls follow the shape of the dose curve; as a rule, active = well fitted curve in the direction sought with a large enough effect; inconclusive = small, poorly fitted or top-dose-only effect, or another doubt; inactive = no such curve, though single readings can be large; an effect the other way counts as inactive or inconclusive. Unless noted, % is scaled to controls: 0 for no effect and ±100 for the full control effect.

SMILES	HT1080NT lethal	IL1B secr inh	ELG1 DNA repair	TDP1 cell noCPT	HT1080 IDH1KD tx	TDP1 cell CPT
CCN(CC)C(=O)c1ccc(NC(=O)Cn2nc(C)c3ccccc3c2=O)cc1	0%	1	7%	-8%	-2%	-24%
CN1C2CCC1CC(C(=O)OC(CO)c1ccccc1)C2 (centres undefined)	/	/	/	1%[9.04 µM]	/	9%[9.04 µM]
CCCCn1nnnc1C(CC)N1CCC2(CC1)C(=O)NCN2c1ccccc1 (centres undefined)	7%	-3	/	?	11%	?
c1ccc2sc(C3(N4CCCCC4)CCCCC3)cc2c1	/	/	/	18µM*	/	27µM*
COc1cccc(NC(=O)c2ccc3c(=O)n4nc(Nc5ccccc5OC)sc4nc3c2)c1	/	/	/	4.6µM*	/	5.8µM*
CCN(CC)CCCOC(=O)C(OC(C)C)(c1ccccc1)c1ccccc1	?	-56*	-14%	18µM*	?	23µM*
C=CCc1ccc(OC(=O)NC2CCCCC2)c(OC)c1	21%	?	?	-30%	17%	4%
O=c1c2ccccc2nc(-c2ccco2)n1-c1nccs1	-7%	-9	3%	?	-18%	?
CCCCn1nnnc1C(CCSC)N1CCC2(CC1)C(=O)NCN2c1ccccc1 (centres undefined)	0%	-21	/	?	3%	23µM*
CC/C(=N\N1CCCCCC1)c1c(O)n(-c2ccccc2C)c(=O)[nH]c1=O	3%	2	-15%	15µM*	4%	21µM*
CC(C)N=C(NC(C)C)N1CC1	2%	-3	/	0%	0%	-8%
Cc1cc(OC(=O)c2ccco2)c2c3c(c(=O)oc2c1)CCC3	0%	0	-15%	23µM*	0%	?
COC(=O)C(Cl)C(=O)OC	/	/	/	1%	/	0%
COc1cc(C(=O)OCc2cc(=O)c(O)co2)ccc1OC(F)F	?	-5	-4%	-10%	-21%	-5%
CCCCCCCCCc1ccc(O)cc1	/	/	/	-12%	/	?
CC(CN1CCOCC1)C(C#N)(c1ccccc1)c1ccccc1 (centres undefined)	-11%	4	/	?	-9%	-22%
COc1ccc(NC(=O)c2ccc(NC(=O)c3nc4nccc(C)n4n3)cc2)cc1	-8%[9.24 µM]	-5	?	-6%	-8%	0%
CCc1ccc(CN2CCN(Cc3ccc(SC)cc3)CC2)cc1	?	-91*	5.8µM*	21µM*	?	?
O=C(CF)N(O)c1ccc(C=Cc2ccccc2)cc1	-22%	-28	/	0.026µM*	?	0.13µM*
CCN1C[C@]2(COC)CC[C@H](O)[C@@]34C5C[C@H]6[C@H](O)C5[C@](O)(C[C@H]6OC)[C@@H]([C@H](OC)C23)[C@@H]14 (some centres undefined)	-3%	8	/	0%	2%	5%
COc1ccc(C(c2nnnn2-c2c(C)cccc2C)N2CCC(n3c(=O)[nH]c4ccccc43)CC2)cc1 (centres undefined)	?	-92*	/	9.2µM*	?	8.2µM*
COC(=O)C1=C(c2ccc(F)cc2OCc2ccccc2)C[C@@H]2CC[C@H]1N2C(=O)NCc1cccc(F)c1	0%	-29	?	?	-20%	?
COC(=O)[C@@H]1[C@@H](C(=O)OC)C2(c3ccccc3-c3ccccc32)N(c2ccc(Cl)cc2)N1C#N	4.6µM*	-99*	?	2.6µM*	5.8µM*	2.6µM*
Cc1cc(=O)oc2cc(Oc3ccc([N+](=O)[O-])cc3C(F)(F)F)ccc12	-10%	-5	/	?	-17%	?
CC(C)CCC1(CCO)C(=O)NC(=S)NC1=O	1%	-6	/	-1%	-1%	-10%
SMILES	HT1080NT lethal	IL1B secr inh	ELG1 DNA repair	TDP1 cell noCPT	HT1080 IDH1KD tx	TDP1 cell CPT
COc1ccccc1NC(=O)c1oc2ccccc2c1NC(=O)c1ccccc1C(F)(F)F	/	/	/	5.2µM*	/	3.7µM*
N#CC(O[C@@H]1OC(COC2OC(CO)C(O)C(O)[C@@H]2O)C(O)C(O)C1O)c1ccccc1 (some centres undefined)	/	/	/	-1%	/	-5%
COC(=O)C1=C(c2ccc(F)cc2F)C[C@@H]2CC[C@H]1N2C(=O)NCCOc1ccccc1	-7%	-11	-11%	?	1%	23µM*
O=C1c2ccccc2C(=O)c2c1ccc1c(=O)n(-c3ccccc3)[nH]c21	8%	-12	?	23µM*	11%	?
Cc1nc(N2CCN(Cc3ccccc3)CC2)nc2c1C(=O)CC(C)C2 (centres undefined)	-4%	0	?	16µM*	-19%	18µM*
COc1ccc(-c2[nH]ncc2CNC(C)Cc2ccsc2)c(F)c1 (centres undefined)	-4%	-2	5%	?	-1%	?
Cc1oc(-c2ccc(Cl)cc2)nc1CS(=O)CC(=O)N1CCC2(CC1)OCCO2 (centres undefined)	2%	-5	-23%	-8%	-13%	-5%
OC1(c2ccccc2)CCNC2CCCCC21 (centres undefined)	1%	-21	22%	?	2%	18µM*
c1coc(CN2Cc3ccccc3-n3nncc3C2)c1	3%	31	/	-29%	-1%	-20%
Cn1c(O)c(/C=C/C=Nc2ccccc2)c(=O)n(C)c1=S	-6%	7	-3%	-27%	1%	-1%
CN1C[C@H](C(=O)N[C@]2(C)O[C@@]3(O)[C@@H]4CCCN4C(=O)[C@H](Cc4ccccc4)N3C2=O)CC2c3cccc4[nH]cc(c34)C[C@H]21 (some centres undefined)	?	-15	-7%	18µM*!	?	?
COc1cccc(-n2c(/C=C/c3ccccc3O)nc3ccccc3c2=O)c1	/	/	/	26µM*	/	?
C=CCN1CCCC1CNC(=O)c1cc2[nH]nnc2cc1OC (centres undefined)	13%	-16	14%	?	1%	0%

From PubChem BioAssay
